From the supplement of paper PMC10981050
Where “and” joins values, the source holds several entries; their conditions need not be identical. Equal entries are not always repeated. Structures can show the parent of a compound that is named as a salt.

What was measured:
Experiment in all cases: cell viability relative to vehicle control; higher = less cytotoxic
Details in all cases: 10 µM
K562 = system: K562
Summary of the method: (§1)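 Mutant clones made by CRISPR editing and their isogenic wild-type counterparts, from four leukaemia lines, were exposed to a single 10 µM dose of each library compound for 48 h. The supernatant was then removed and CellTiter-Glo luminescence was read. Viability was reported as percent of the on-plate vehicle control.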

MARIMO = system: MARIMO
Summary of the method: as §1

MOLM14 = system: MOLM14
Summary of the method: as §1

OCI-AML2 = system: OCI-AML2
Summary of the method: as §1

Compound | cell viability (K562; SRSF2 genotype: SRSF2 P95H/wt) | cell viability (K562; SRSF2 genotype: SRSF2 wt/wt) [%] | cell viability (MARIMO; SRSF2 genotype: SRSF2 P95H/wt) [%] | cell viability (MARIMO; SRSF2 genotype: SRSF2 wt/wt) [%] | cell viability (MOLM14; SRSF2 genotype: SRSF2 P95H/wt) [%] | cell viability (MOLM14; SRSF2 genotype: SRSF2 wt/wt) [%] | cell viability (OCI-AML2; SRSF2 genotype: P95H/wt) [%] | cell viability (OCI-AML2; SRSF2 genotype: wt/wt) [%]
Cc1noc(-c2ccc(CSCCC(=O)O)cc2)c1NC(=O)OC(C)c1ccccc1Cl (configuration not stated) | 106% and 105% | 104 | 101 | 113 | 104 | 102 | 104 | 111
COc1ccc2c3c1O[C@H]1C[C@@H](O)C=C[C@@]31CCN(C)C2 [Galanthamine] | 103% and 106% | 99.9 | 102 | 106 | 97.9 | 105 | 109 | 95
CC(/C=C/C=C(\C)C(=O)O[C@@H]1O[C@H](CO[C@@H]2O[C@H](CO)[C@@H](O)[C@H](O)[C@H]2O)[C@@H](O)[C@H](O)[C@H]1O)=C\C=C\C=C(C)\C=C\C=C(/C)C(=O)O[C@@H]1O[C@H](CO[C@@H]2O[C@H](CO)[C@@H](O)[C@H](O)[C@H]2O)[C@@H](O)[C@H](O)[C@H]1O [Crocin] | 101% and 100% | 99.8 | 95.6 | 100 | 95.2 | 102 | 107 | 102
COc1ccc(CCNCc2ccc(OCc3ccc(Cl)nc3)c(OC)c2)cc1OC | 85.6% and 95.4% | 89.8 | 87.4 | 95.2 | 91.9 | 99.9 | 91.4 | 83.5
CC(=O)c1ccc(C)cc1O [2'-Hydroxy-4'-methylacetophenone] | 97.1% and 95% | 104 | 95.6 | 103 | 102 | 102 | 94.5 | 107
O=C(O)C(Cc1ccccc1[N+](=O)[O-])=NNc1nc(-c2ccc(Cl)c(Cl)c2)cs1 | 95.8% and 93.5% | 87.9 | 94.2 | 114 | 91.8 | 92.2 | 84.8 | 94
N[C@H]1CC[C@H](N[C@@H]2C[C@H]2c2ccccc2)CC1 | 96% and 97.8% | 93.3 | 89.7 | 88.5 | 87.5 | 86.2 | 71.3 | 84.6
COc1cc(CCC(=O)CC(=O)CCc2ccc(O)c(OC)c2)ccc1O [Tetrahydrocurcumin] | 94.1% and 90.6% | 89.2 | 90.2 | 88.7 | 92.8 | 94.5 | 85.8 | 97.3
O=C(CNc1ccc2ccccc2c1)N/N=C/c1cc(Br)c(O)c(Br)c1O | 81.1% and 82.1% | 72.8 | 50.8 | 65.4 | 62.3 | 51.7 | 49.8 | 58.5
COc1ccc2cccc(CCNC(C)=O)c2c1 [Agomelatine] | 110% and 101% | 104 | 97.7 | 106 | 104 | 102 | 101 | 101
CC(=O)C1=C(O)C=C2Oc3c(C(C)=O)c(O)c(C)c(O)c3C2(C)C1=O (single isomer, unassigned; (+)) [(+)-Usniacin (D-Usnic acid)] | 98.5% and 99.9% | 97.7 | 95.4 | 106 | 95 | 99 | 90.8 | 98.9
CCN(CC)CCCC(C)Nc1c2ccc(Cl)cc2nc2ccc(OC)cc12 (configuration not stated) [Quinacrine Dihydrochloride Dihydrate] | 2.28% and 4.46% | 2.17 | 1.66 | 2.15 | 0.54 | 0.64 | 0.59 | 0.97
COc1ccc(OC)c(C2C(C#N)=C(N)Oc3n[nH]c(-c4ccc5ccccc5c4)c32)c1 (configuration not stated) | 104% and 111% | 105 | 98.9 | 99 | 98.7 | 102 | 105 | 106
COc1cc2nc(N3CCCN(C)CC3)nc(NC3CCN(Cc4ccccc4)CC3)c2cc1OC | 6.31% and 1.97% | 3.98 | 0.75 | 0.69 | 0.24 | 0.26 | 0.23 | 0.28
COc1ccc(CCCOC(Cn2ccnc2)c2ccc(OC)cc2)cc1 (configuration not stated) | 16.1% and 28.8% | 28.9 | 13.8 | 14.8 | 19.7 | 4.26 | 14.6 | 18.9
O=C(c1ccc(Cl)cc1Cl)n1nnc2ccccc21 | 54.8% and 62.1% | 70.3 | 48.4 | 46.2 | 59.3 | 49.6 | 37.9 | 29.3
CCn1cc(NC(=S)Nc2cc(Cl)ccc2OC)c(C(N)=O)n1 | 92% and 90.5% | 89.8 | 99.1 | 99.4 | 96.9 | 95 | 95.2 | 92.5
COc1cc(OCc2cccc(-c3ccccc3)c2C)cc(OC)c1CN1CCCC[C@H]1C(=O)O [PD-1/PD-L1 inhibitor 1] | 87.3% and 92.7% | 100 | 83.7 | 85.2 | 89.8 | 95.3 | 68.2 | 73.2
O=c1cc(-c2ccc(O)cc2)oc2cc(O)c([C@@H]3O[C@H](CO)[C@@H](O)[C@H](O)[C@H]3O)c(O)c12 [Isovitexin] | 98.2% and 98.6% | 98.3 | 92.1 | 93.6 | 95.1 | 95.9 | 99.7 | 103
